{"source": "paper PMC8384837", "about": "“Expanding the binding specificity for RNA recognition by a PUF domain”", "test_in_all_cases": "yeast three-hybrid, YBZ-1, SC-Leu-His + 0.5 mM 3-AT, 4 days", "settings_in_all_cases": "tags: N-Gal4 AD-HA kept; label: inside an RPR1-promoter hybrid RNA with tandem MS2 sites; ssRNA", "key": {"PUM1 PUF domain R3-EWC": {"molecular_target": "PUM1 PUF domain R3-EWC (Homo sapiens, UniProt Q14671 828-1176, C935E;R936W;Q939C)", "in_short": "(§1)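 The interaction score is the log change in variant frequency from input to selection. Scores were computed in log2 with a pseudocount of 1 for absent variants, using Illumina sequencing of PCR-amplified repeat regions. The input came from four days on SC-Leu and the selection from four days on SC-Leu-His + 0.5 mM 3-AT. The cells were strain YBZ-1 (LexA–MS2 coat fusion, HIS3 reporter) co-expressing Pumilio-1 PUF domain libraries and matching RNA elements from a centromeric plasmid.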"}, "PUM1 PUF domain R7-LNR": {"molecular_target": "PUM1 PUF domain R7-LNR (Homo sapiens, UniProt Q14671 828-1176, S1079L;E1083R)", "in_short": "as §1"}, "PUM1 PUF domain R6-GFG": {"molecular_target": "T1, PUM1 PUF domain R6-GFG (Homo sapiens, UniProt Q14671 828-1176, N1043G;Y1044F;Q1047G)", "T1 sequence": "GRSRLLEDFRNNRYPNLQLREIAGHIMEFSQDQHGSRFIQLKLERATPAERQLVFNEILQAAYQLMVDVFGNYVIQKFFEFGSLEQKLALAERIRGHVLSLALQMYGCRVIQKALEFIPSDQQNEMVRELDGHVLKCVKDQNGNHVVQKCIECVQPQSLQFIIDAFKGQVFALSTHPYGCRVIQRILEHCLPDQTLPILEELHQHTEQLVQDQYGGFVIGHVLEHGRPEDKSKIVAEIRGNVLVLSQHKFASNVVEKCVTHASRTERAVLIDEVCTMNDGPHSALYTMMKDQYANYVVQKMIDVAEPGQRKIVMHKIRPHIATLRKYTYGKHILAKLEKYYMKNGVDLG", "in_short": "as §1"}, "PUM1 PUF domain R1-KHR": {"molecular_target": "PUM1 PUF domain R1-KHR (Homo sapiens, UniProt Q14671 828-1176, S863K;R864H;Q867R)", "in_short": "as §1"}, "PUM1 PUF domain R1-VYR": {"molecular_target": "PUM1 PUF domain R1-VYR (Homo sapiens, UniProt Q14671 828-1176, S863V;R864Y;Q867R)", "in_short": "as §1"}, "PUM1 PUF domain R8-KHG": {"molecular_target": "PUM1 PUF domain R8-KHG (Homo sapiens, UniProt Q14671 828-1176, N1122K;Y1123H;Q1126G)", "in_short": "as §1"}, "PUM1 PUF domain R2-NRD": {"molecular_target": "PUM1 PUF domain R2-NRD (Homo sapiens, UniProt Q14671 828-1176, Y900R;Q903D)", "in_short": "as §1"}, "PUM1 PUF domain R6-SRE": {"molecular_target": "T2, PUM1 PUF domain R6-SRE (Homo sapiens, UniProt Q14671 828-1176, N1043S;Y1044R;Q1047E)", "T2 sequence": "T1 sequence with G216S, F217R, G220E", "in_short": "as §1"}}, "note": "Where a chain is given by its changes, count along the chain named.", "data": [{"sequence": "GGCUAGAACUAGUGGAUCCCCCGGCGCCCGGCGGCUCGAGCCCGGGUAAGUGUAACUAGUCUGCAUGCCGCCGGGCGCCAUGCCUGCAGGUCGACUCUAGAAAACAUG", "values": [{"measurement": "binding signal", "setting": "PUM1 PUF domain R3-EWC", "result": "4.45 log2 enrichment (interaction score)"}]}, {"sequence": "GGCUAGAACUAGUGGAUCCCCCGGCGCCCGGCGGCUCGAGCCCGGGUAAGUCUAAAUAGUCUGCAUGCCGCCGGGCGCCAUGCCUGCAGGUCGACUCUAGAAAACAUG", "values": [{"measurement": "binding signal", "setting": "PUM1 PUF domain R7-LNR", "result": "3.62 log2 enrichment (interaction score)"}]}, {"sequence": "GGCUAGAACUAGUGGAUCCCCCGGCGCCCGGCGGCUCGAGCCCGGGUAAGUGUAAAUAGUCUGCAUGCCGCCGGGCGCCAUGCCUGCAGGUCGACUCUAGAAAACAUG", "values": [{"measurement": "binding signal", "setting": "PUM1 PUF domain R6-GFG", "result": "3.55 log2 enrichment (interaction score)"}]}, {"sequence": "GGCUAGAACUAGUGGAUCCCCCGGCGCCCGGCGGCUCGAGCCCGGGUAAGUGUAAAUCGUCUGCAUGCCGCCGGGCGCCAUGCCUGCAGGUCGACUCUAGAAAACAUG", "values": [{"measurement": "binding signal", "setting": "PUM1 PUF domain R1-KHR", "result": "5.17 log2 enrichment (interaction score)"}, {"measurement": "binding signal", "setting": "PUM1 PUF domain R1-VYR", "result": "2.62 log2 enrichment (interaction score)"}]}, {"sequence": "GGCUAGAACUAGUGGAUCCCCCGGCGCCCGGCGGCUCGAGCCCGGGUAAGUGUAAAUUGUCUGCAUGCCGCCGGGCGCCAUGCCUGCAGGUCGACUCUAGAAAACAUG", "values": [{"measurement": "binding signal", "setting": "PUM1 PUF domain R1-KHR", "result": "2.59 log2 enrichment (interaction score)"}]}, {"sequence": "GGCUAGAACUAGUGGAUCCCCCGGCGCCCGGCGGCUCGAGCCCGGGUAAGCGUAAAUAGUCUGCAUGCCGCCGGGCGCCAUGCCUGCAGGUCGACUCUAGAAAACAUG", "values": [{"measurement": "binding signal", "setting": "PUM1 PUF domain R8-KHG", "result": "5.27 log2 enrichment (interaction score)"}]}, {"sequence": "GGCUAGAACUAGUGGAUCCCCCGGCGCCCGGCGGCUCGAGCCCGGGUAAGGGUAAAUAGUCUGCAUGCCGCCGGGCGCCAUGCCUGCAGGUCGACUCUAGAAAACAUG", "values": [{"measurement": "binding signal", "setting": "PUM1 PUF domain R8-KHG", "result": "3.34 log2 enrichment (interaction score)"}]}, {"sequence": "GGCUAGAACUAGUGGAUCCCCCGGCGCCCGGCGGCUCGAGCCCGGGUAAGUGUAAAAAGUCUGCAUGCCGCCGGGCGCCAUGCCUGCAGGUCGACUCUAGAAAACAUG", "values": [{"measurement": "binding signal", "setting": "PUM1 PUF domain R2-NRD", "result": "3.12 log2 enrichment (interaction score)"}]}, {"sequence": "GGCUAGAACUAGUGGAUCCCCCGGCGCCCGGCGGCUCGAGCCCGGGUAAGUGGAAAUAGUCUGCAUGCCGCCGGGCGCCAUGCCUGCAGGUCGACUCUAGAAAACAUG", "values": [{"measurement": "binding signal", "setting": "PUM1 PUF domain R6-SRE", "result": "5.64 log2 enrichment (interaction score)"}]}]}
